We go through 20 compounds from PubChem BioAssay.

As a reminder, the inhibition is the relative decrease from the control value, in per cent.

Values without a mark were called inactive. For some of these results: Potency and affinity values are given separately. Active and inactive are the calls of the source. Unless noted, how the calls were made is not given here.

Assay [1] is described as follows: antimalarial activity against Dd2 strain (AID 2302;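 active means growth inhibition above 50% at the single 2 µM test dose, taken to imply half-maximal potency below 2 µM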;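 further: 0% = DMSO untreated growth and 100% = chloroquine plus artemisinin killed control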). The settings on record: P. falciparum Dd2 in RBCs, LDH growth readout, 72 h; at 2 µM; stronger effect = higher value.
Assay [2] can be described thus: human hepatoma cell viability loss – ATP luminescence, cytotoxicity control for P. falciparum antimalarial project, primary screen (AID 2303;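 active means inhibition above 50%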;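 further: 0% = DMSO wells and 100% = digitonin-killed cells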). The settings on record: HepG2 viability, 24-48 h, at 10 µM, stronger effect = higher value.
Assay [3] concerns the target L-lactate dehydrogenase (Plasmodium falciparum (isolate CDC / Honduras)) (UniProt Q27743). Description: PfLDH activity inhibition – cell lysate, 3D7 strain, counter-screen for P. falciparum growth inhibition project (AID 2304).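 Further: 0% = vehicle and 100% = reference inhibitor.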 The following applies: P. falciparum 3D7 crude extract, LDH APAD/NBT absorbance; at 2 µM; stronger effect = higher value.
Assay [4] can be described thus: inhibition of 3D7 malaria parasite growth – strain 3D7 (AID 2306).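 Further: 0% = DMSO wells and 100% = chloroquine plus artemisinin control wells.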 The settings on record: P. falciparum 3D7 erythrocytic growth, LDH absorbance, 72 h; at 2 µM; stronger effect = higher value.
Assay [5] has as its target Calcium-dependent protein kinase 1 (Plasmodium falciparum (isolate 3D7)) (UniProt P62344). Description: PfCDPK1 kinase inhibitors, biochemical, TCAMS library (AID 1159585; cut-off not given, nearly all actives have IC50 up to about 0.98 µM;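 further: inhibitors leave more ATP so luminescence rises with inhibition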). The settings on record: recombinant PfCDPK1, Kinase-Glo ATP depletion luminescence.
Assay [6] deals with Plasmodium falciparum protein kinase 6 (PK6, PF3D7_1337100) (UniProt Q8IDW1). As to the kind of experiment: PfPK6 kinase inhibitors, biochemical, TCAMS library (AID 1159586). The settings on record: recombinant PfPK6, Kinase-Glo ATP depletion luminescence. A general note: Kinase-Glo measures the ATP left after a reaction by luminescence.
Assay [7] has as its target Protein kinase 7 (PK7), Plasmodium falciparum 3D7 (PF3D7_0213400) (UniProt Q7YTF7). Description: inhibition of Plasmodium PK7 catalytic activity – biochemical, TCAMS antimalarial set, Kinase-Glo luminescence (AID 1159587). The settings on record: recombinant PfPK7, Kinase-Glo ATP depletion luminescence.
Assay [8] has as its target Calcium-dependent protein kinase 4 (Plasmodium falciparum (isolate 3D7)) (UniProt Q8IBS5). As to the kind of experiment: PfCDPK4 kinase inhibitors, biochemical, TCAMS library (AID 1159588; cut-off not given, nearly all actives have IC50 up to about 0.91 µM). The following applies: recombinant PfCDPK4, Kinase-Glo ATP depletion luminescence.

Calcium-dependent protein kinase 1 (Plasmodium falciparum (isolate 3D7)), sequence (P62344 whole entry, looked up): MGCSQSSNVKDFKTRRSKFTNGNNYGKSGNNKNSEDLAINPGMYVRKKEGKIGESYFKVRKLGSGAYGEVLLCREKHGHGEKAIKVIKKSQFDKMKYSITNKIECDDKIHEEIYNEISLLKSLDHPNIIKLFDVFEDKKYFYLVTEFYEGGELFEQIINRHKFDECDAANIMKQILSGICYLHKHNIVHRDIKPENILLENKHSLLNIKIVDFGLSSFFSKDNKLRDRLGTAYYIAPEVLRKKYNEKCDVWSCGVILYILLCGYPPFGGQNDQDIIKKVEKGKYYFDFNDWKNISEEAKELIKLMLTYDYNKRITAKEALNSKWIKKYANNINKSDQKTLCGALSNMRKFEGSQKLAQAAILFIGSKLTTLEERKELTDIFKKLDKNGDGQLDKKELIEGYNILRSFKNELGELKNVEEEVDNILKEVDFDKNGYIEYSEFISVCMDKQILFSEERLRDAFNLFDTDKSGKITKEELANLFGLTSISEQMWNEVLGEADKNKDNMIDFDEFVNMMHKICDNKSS
Plasmodium falciparum protein kinase 6 (PK6, PF3D7_1337100), sequence (Q8IDW1 1-305): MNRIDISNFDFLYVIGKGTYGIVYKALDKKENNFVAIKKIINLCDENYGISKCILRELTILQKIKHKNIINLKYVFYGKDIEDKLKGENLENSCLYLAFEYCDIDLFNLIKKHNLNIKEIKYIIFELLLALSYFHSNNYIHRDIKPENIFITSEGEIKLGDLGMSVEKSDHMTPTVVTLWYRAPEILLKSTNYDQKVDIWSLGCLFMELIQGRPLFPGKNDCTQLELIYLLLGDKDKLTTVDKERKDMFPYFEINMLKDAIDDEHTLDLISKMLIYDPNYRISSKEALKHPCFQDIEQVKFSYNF
L-lactate dehydrogenase (Plasmodium falciparum (isolate CDC / Honduras)), sequence (Q27743 whole entry, looked up): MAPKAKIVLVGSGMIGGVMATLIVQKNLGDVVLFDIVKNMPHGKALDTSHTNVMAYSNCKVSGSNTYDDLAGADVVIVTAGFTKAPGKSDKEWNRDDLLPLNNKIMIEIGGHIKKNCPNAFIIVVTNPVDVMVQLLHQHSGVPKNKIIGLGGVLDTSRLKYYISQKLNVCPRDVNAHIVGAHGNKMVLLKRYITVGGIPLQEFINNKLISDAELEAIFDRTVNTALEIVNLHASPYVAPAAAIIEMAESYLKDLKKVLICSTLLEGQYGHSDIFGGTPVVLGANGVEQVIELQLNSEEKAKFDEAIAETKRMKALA
Protein kinase 7 (PK7), Plasmodium falciparum 3D7 (PF3D7_0213400), sequence (Q7YTF7 1-343): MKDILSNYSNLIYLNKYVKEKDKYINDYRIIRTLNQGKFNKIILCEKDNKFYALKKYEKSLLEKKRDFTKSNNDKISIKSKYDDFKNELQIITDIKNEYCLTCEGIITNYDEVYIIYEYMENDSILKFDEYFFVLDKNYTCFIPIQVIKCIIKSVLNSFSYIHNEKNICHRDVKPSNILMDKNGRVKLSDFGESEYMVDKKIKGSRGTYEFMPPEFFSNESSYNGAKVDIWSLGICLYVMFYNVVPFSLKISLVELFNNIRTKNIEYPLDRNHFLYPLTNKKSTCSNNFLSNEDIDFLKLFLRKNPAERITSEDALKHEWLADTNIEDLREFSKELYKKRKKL
Calcium-dependent protein kinase 4 (Plasmodium falciparum (isolate 3D7)), sequence (Q8IBS5 whole entry, looked up): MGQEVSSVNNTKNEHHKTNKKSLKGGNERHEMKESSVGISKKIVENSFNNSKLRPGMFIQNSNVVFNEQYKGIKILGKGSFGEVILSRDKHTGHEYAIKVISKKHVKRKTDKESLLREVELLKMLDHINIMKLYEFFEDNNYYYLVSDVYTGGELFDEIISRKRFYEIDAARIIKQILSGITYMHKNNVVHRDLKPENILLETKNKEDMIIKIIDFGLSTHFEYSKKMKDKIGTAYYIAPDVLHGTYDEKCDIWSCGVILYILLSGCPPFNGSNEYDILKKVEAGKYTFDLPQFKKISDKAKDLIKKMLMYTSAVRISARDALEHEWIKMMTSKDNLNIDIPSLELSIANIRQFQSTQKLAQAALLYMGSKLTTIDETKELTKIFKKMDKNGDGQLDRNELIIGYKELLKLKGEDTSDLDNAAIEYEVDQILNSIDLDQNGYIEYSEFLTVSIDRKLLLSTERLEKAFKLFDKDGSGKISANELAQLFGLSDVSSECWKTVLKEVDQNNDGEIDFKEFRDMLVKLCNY

Turning to `Cc1nc(-c2ccccc2)nc(N2CCN(C(=O)c3ccco3)CC2)c1Cc1ccccc1F`, the growth inhibition is 86% (active) in assay [1] and 95% (active) in assay [4]. Besides, the inhibition is 7% in assay [2] and 1% in assay [3]. Besides, the result in assay [5], in assay [6], in assay [7] and in assay [8] was inactive.

Take `CC(C)N(Cc1cnc2nc(N)nc(N)c2n1)c1ccc(Cl)c(Cl)c1`: the growth inhibition was 98% (active) in assay [1] and 101% (active) in assay [4]. Besides, the inhibition was 63% (active) in assay [2] and -3% in assay [3]. Further, the result in assay [5], in assay [6], in assay [7] and in assay [8] was inactive.

For the compound `CCCC1N=C(N)N=C(N)N1c1ccc(OC)cc1` (stereo not given), the growth inhibition in assay [1] was 4%; in assay [4] it was 96% (active). The inhibition was -2% in assay [2] and -3% in assay [3]. The outcome in assay [5], in assay [6], in assay [7] and in assay [8] was inactive.

Take `COc1ccc(NC(=O)Nc2cccc(-c3ccc(-c4nc5ccc(C(F)(F)F)cc5[nH]4)cc3)c2)cc1`: the growth inhibition is 29% in assay [1] and 101% (active) in assay [4]. The figures for the inhibition in assay [2] and in assay [3] were 46% and 6%, respectively. The result in assay [5], in assay [6], in assay [7] and in assay [8] was inactive.

As for `COc1ccc2cc(CNCCCCCCNCc3ccc4cc(OC)ccc4c3)ccc2c1`, the growth inhibition in assay [1] is 92% (active); in assay [4], 100% (active). For the same compound, the results for the inhibition in assay [2] and in assay [3] were 100% (active) and -6%, respectively. The outcome in assay [5], in assay [6], in assay [7] and in assay [8] was inactive.

As to `CC(C)(C)c1ccc(CN2CCC(NC(=O)c3ccc(-c4cccc(C(F)(F)F)c4)s3)CC2)cc1`, the growth inhibition is 96% (active) in assay [1] and 100% (active) in assay [4]. In addition, the inhibition in assay [2] is 97% (active); in assay [3], -5%. The outcome in assay [5], in assay [6], in assay [7] and in assay [8] was inactive.

Consider `Cc1cccc2[nH]c(-c3ccc(-c4cccc(CNCCNC(=O)c5ccnn5C)c4)cc3)nc12`, for which the growth inhibition in assay [1] is 92% (active); in assay [4], 100% (active). Also, the inhibition in assay [2] is 17%; in assay [3], -4%. The outcome in assay [5], in assay [6], in assay [7] and in assay [8] was inactive.

As to `COC(=O)c1ccc2nc(-c3cc(OC)c(O)c(C(=O)NC4CCN(Cc5ccccc5)CC4)c3)[nH]c2c1`, the growth inhibition in assay [1] was -2%; in assay [4], 85% (active). The values for the inhibition in assay [2] and in assay [3] were 8% and 0%, respectively. Further, the outcome in assay [5], in assay [6], in assay [7] and in assay [8] was inactive.

Turning to `COc1ccc(NC(=O)/C=C/c2ccccc2Cl)cc1OCCN1CCC(N2CCCCC2)CC1`, the growth inhibition in assay [1] is 49%; in assay [4], 101% (active). The results for the inhibition in assay [2] and in assay [3] were 3% and 1%, respectively. The result in assay [5], in assay [6], in assay [7] and in assay [8] was inactive.

`Cc1cc(NCCC(=O)NCCOc2ccccc2)nc(NCCc2ccccc2)n1`: the growth inhibition in assay [1] was 9%; in assay [4], 99% (active). The inhibition is -6% in assay [2] and -1% in assay [3]. Moreover, the result in assay [5], in assay [6], in assay [7] and in assay [8] was inactive.

Turning to `OC(c1ccc(Cl)cc1)(c1ccc(Cl)cc1)C(c1ccc(Cl)cc1)n1ccnc1` (stereo not given), the growth inhibition in assay [1] was 100% (active); in assay [4] it was 101% (active). The values for the inhibition in assay [2] and in assay [3] were 15% and -3%, respectively. Also, the result in assay [5], in assay [6], in assay [7] and in assay [8] was inactive.

Consider `O=C(/C=C/c1ccc(Cl)c(Cl)c1)NCCCCCN1CCC(NC(=S)Nc2ccc(F)cc2F)CC1`, for which the growth inhibition is 18% in assay [1] and 100% (active) in assay [4]. Besides, the figures for the inhibition in assay [2] and in assay [3] were 20% and 1%, respectively. In addition, the outcome in assay [5], in assay [6], in assay [7] and in assay [8] was inactive.

As to `CCOC(=O)CC[C@H](NC(=O)c1ccc(NS(=O)(=O)c2ccc(-c3cnc(N)[nH]c3=O)cc2)cc1)C(=O)OCC`, the growth inhibition in assay [1] was 2%; in assay [4], 95% (active). Further, the inhibition in assay [2] is 5%; in assay [3], 4%. Further, the outcome in assay [5], in assay [6], in assay [7] and in assay [8] was inactive.

Take `CC(=O)c1ccc2c(c1)[C@H](NC(=O)c1cccc(Cl)c1Cl)[C@@H](CO)C(C)(C)O2`: the growth inhibition is 44% in assay [1] and 99% (active) in assay [4]. Further, the inhibition in assay [2] is 5%; in assay [3], 4%. Besides, the result in assay [5], in assay [6], in assay [7] and in assay [8] was inactive.

As to `O=C(Nc1ccc(-c2cccc(-c3nc4ccc(F)cc4[nH]3)c2)cc1)c1ccncc1`, the growth inhibition in assay [1] was 18%; in assay [4], 96% (active). In addition, the values for the inhibition in assay [2] and in assay [3] were 58% (active) and -5%, respectively. Also, the outcome in assay [5], in assay [6], in assay [7] and in assay [8] was inactive.

For `CC1CCC2(CC1)N=C(N)N=C(N)N2OCc1cc2ccccc2c2ccccc12` (stereo not given), the growth inhibition in assay [1] is 41%; in assay [4], 97% (active). Further, the results for the inhibition in assay [2] and in assay [3] were 27% and -2%, respectively. Besides, the outcome in assay [5], in assay [6], in assay [7] and in assay [8] was inactive.

With `O=C(Nc1cccc(-c2cc3ccccc3[nH]2)c1)C1CCN(Cc2ccccc2O)CC1`, the growth inhibition was 25% in assay [1] and 95% (active) in assay [4]. The inhibition in assay [2] is 34%; in assay [3] it was -1%. The outcome in assay [5], in assay [6], in assay [7] and in assay [8] was inactive.

With `CCc1nc2c(cnn2CC)c(NC2CCOCC2)c1CNC(=O)c1ccoc1C`, the growth inhibition in assay [1] is 87% (active); in assay [4] it was 97% (active). In addition, the inhibition is 6% in assay [2] and 2% in assay [3]. The result in assay [5], in assay [6], in assay [7] and in assay [8] was inactive.

Take `CN1CCN(c2ccc(Nc3nc(N)c4ccn(C5CCC5)c4n3)cc2)CC1`: the growth inhibition in assay [1] is 47%; in assay [4], 93% (active). Besides, the inhibition in assay [2] is -3%; in assay [3], 2%. Moreover, the outcome in assay [5], in assay [6], in assay [7] and in assay [8] was inactive.

For `CCN1CCN(CCCNc2ccnc3cc(Cl)ccc23)CC1`, the figures for the growth inhibition in assay [1] and in assay [4] were 77% (active) and 101% (active), respectively. The inhibition in assay [2] was 7%; in assay [3] it was 2%. Moreover, the result in assay [5], in assay [6], in assay [7] and in assay [8] was inactive.
